The results in this text go back to PubChem BioAssay (NCATS).

The nature of assay [1]: qHTS Assay for Lipid Storage Modulators (AID 1519; calls by dose curve; on activity change, negative = inhibition: on the % scale 0 is the no-effect control and ±100 the full control effect). The settings on record: Drosophila S3 cells, BODIPY lipid droplet/cell ratio, laser cytometry, cells loaded with oleic acid. In a few lines:
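Cells seeded at 5,000 per well were treated with compounds over a concentration series and loaded with oleic acid (400 uM, as added). Lipid droplet fluorescence (488 nm excitation, 500-530 nm channel) was read by laser-scanning cytometry and normalized to 20 uM Triacsin C.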

Assay [2] can be described thus: Cell Viability - LYMP1-002 - Assay at 40 hr (AID 994). Further: nearly all actives have a fitted effect of over 60% in size. Further: potency means the concentration at half of the fitted maximal effect. The settings on record: LYMP1-002 lymphoblastoid cell viability; series mostly up to 92.2 µM. In a few lines:
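Cells are plated at 2500 per well and rested 5 hr at 37 C. Compounds are added and incubated 40 hr at 37 C. CellTiter-Glo reagent is added for 30 min at room temperature before luminescence is read.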

Assay [3] has as its target DNA repair nuclease/redox regulator APEX1 (Homo sapiens) (UniProt P27695). The assay is described as follows: qHTS Validation Assay for Inhibitors of the Human Apurinic/apyrimidinic Endonuclease 1 (APE1) (AID 1705;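 further: TAMRA fluorescence gain over two minutes as APE1 cuts a quenched THF abasic duplex; on the % scale 0 is the no-effect control and ±100 the full control effect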). The settings on record: purified APE1 endonuclease activity, fluorescence, titration; series mostly up to 57.1 µM. In a few lines: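 Human APE1 was preincubated with compound for 15 min at room temperature, then 50 nM (final) THF-abasic double-stranded DNA substrate bearing 5'-TAMRA and 3'-BHQ-2 was added. Incision-driven fluorescence rise (ex 525/em 598 nm) was read kinetically.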

Assay [4] can be described thus: Counterscreen for APE1 Inhibitors: Fluorescent Dye Displacement Validation Assay (AID 1707).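 Further: plate controls were ThO with dsDNA and no compound for no effect and ThO without dsDNA for full effect.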 The settings on record: fluorescent dye displacement from DNA; series mostly up to 57.1 µM. In a few lines:
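Counterscreen flags promiscuous DNA binders: compounds displacing ThO from duplex DNA (abasic THF site, 50 nM) reduce 540 nm emission (480 nm excitation). ThO 250 nM final; Tris-HCl pH 7.5 with NaCl, MgCl2 and Tween-20.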

In assay [5] the target is Endonuclease 4 (Escherichia coli (strain K12)) (UniProt P0A6C1). Briefly: Counterscreen for APE1 Inhibitors: qHTS Validation Assay for Inhibitors of Endonuclease IV (AID 1708). Further: on the % scale 0 is the no-effect control and ±100 the full control effect. The settings on record: E. coli endonuclease IV, DNA cleavage fluorescence; series mostly up to 57.1 µM. The method, boiled down: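 Incision of a double-stranded 50 nM TAMRA/BHQ-2 abasic substrate was followed kinetically (525/598 nm, reads every 60 s) after 15 min enzyme–compound preincubation with 2 nM EndoIV in pH 7.5 Tris buffer with MgCl2, DTT and Tween-20; concentration-response format.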
(A counterscreen serves to expose hits that act by an unwanted route or on another target.)

Assay [6] in a line: qHTS for differential inhibitors of proliferation of Plasmodium falciparum line 7G8 (AID 1815).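 Further: parasite growth measured after three days of incubation; plate controls were vehicle wells for no effect and reference inhibitor wells for full effect.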 The following applies: Plasmodium falciparum 7G8 proliferation inhibition; series mostly up to 28.7 µM.
The mark [7] stands for this setting: measured here: cell count channel max response.
[8] abbreviates: measured here: lipid channel max response.

Molecules are shown by their SMILES. Values joined by “and” are separate entries in the source; they are usually repeats but may differ in a detail not shown here. Equal entries are not always repeated. Records with an inconclusive call do not appear. Active and inactive are the calls of the source. Unless noted, the call rests on the fitted dose curve; in most records, active means well fitted curve in the direction sought with a large enough effect; inconclusive means small, poorly fitted or top-dose-only effect, or another doubt; inactive means no such curve, though single readings can be large; an effect the other way counts as inactive or inconclusive.

Sequence of DNA repair nuclease/redox regulator APEX1 (Homo sapiens) (P27695 whole entry, looked up): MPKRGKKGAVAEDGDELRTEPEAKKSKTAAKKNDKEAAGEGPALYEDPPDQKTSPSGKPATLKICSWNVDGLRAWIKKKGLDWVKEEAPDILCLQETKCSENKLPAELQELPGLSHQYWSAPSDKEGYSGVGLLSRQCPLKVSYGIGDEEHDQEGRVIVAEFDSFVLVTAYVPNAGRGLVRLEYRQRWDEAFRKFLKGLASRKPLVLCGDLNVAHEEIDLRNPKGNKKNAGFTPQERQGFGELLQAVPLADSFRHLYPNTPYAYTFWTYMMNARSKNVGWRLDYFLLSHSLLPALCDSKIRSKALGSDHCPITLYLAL

As for `CCCc1nc(C(C)(C)O)c(C(=O)OCc2oc(=O)oc2C)n1Cc1ccc(-c2ccccc2-c2nn[nH]n2)cc1`, in assay [1] (at 57.5 µM (top of the series)), the activity change, negative = inhibition is 8.57% (inactive). Besides, the max response in assay [1] (setting [7]) amounted to 19.2%; in assay [1] (setting [8]), 29.3%. Regarding `O=C(O)Cc1cc(I)c(Oc2ccc(O)c(I)c2)c(I)c1`, the activity change, negative = inhibition in assay [1] (at 25.7 µM (top of the series)) is -0.457% (inactive). The max response in assay [1] (setting [7]) came to 2.07%; in assay [1] (setting [8]), 0.793%.

With `CC(=O)[C@H]1CC[C@H]2[C@@H]3C=CC4=CC(=O)CC[C@@]4(C)[C@H]3CC[C@]12C`, the activity change, negative = inhibition in assay [1] (at 25.7 µM (top of the series)) is -2.63% (inactive). For the same compound, the values for the max response in assay [1] (setting [7]) and in assay [1] (setting [8]) were -13.1% and -17%, respectively. As for `O=C(CCCCCCCCCCCCC1CCCC1)Nc1ccc(S(=O)(=O)c2ccc(NC(=O)CCCCCCCCCCCCC3CCCC3)cc2)cc1`, the activity change, negative = inhibition in assay [1] (at 57.5 µM (top of the series)) is 10% (inactive). The max response turned out to be 14.8% in assay [1] (setting [7]) and 25.4% in assay [1] (setting [8]).

On to `Nc1ccc(N=Nc2ccccc2)c(N)n1`, for which the Potency result in assay [2] was “inactive”. Besides, the activity change, negative = inhibition was -0.0516% (inactive) in assay [1] (at 25.7 µM (top of the series)) and 17.8% (inactive) in assay [1] (at 57.5 µM (top of the series)). Moreover, the max response in assay [1] (setting [7]) is -20.4% and -3.25%; in assay [1] (setting [8]) it was -21.4% and 16.6%. As to `N[C@H](CC(=O)O)C(=O)O`, the activity change, negative = inhibition in assay [1] (at 57.5 µM (top of the series)) is -1.19% (inactive). Also, the max response in assay [1] (setting [7]) is -13%; in assay [1] (setting [8]) it was -12.9%. Taken in the same sequence, the figures for `C=CC(C)(O)CC/C=C(\C)CCC=C(C)C` (stereo unspecified) were 0.625% (inactive), 5.67% and 8.64%. For the compound `CC(=O)N=c1sc(S(N)(=O)=O)nn1C`, the activity change, negative = inhibition is -5.24% (inactive) in assay [1] (at 25.7 µM (top of the series)) and -1.51% (inactive) in assay [1] (at 57.5 µM (top of the series)). In addition, the max response was -10.9% and 5.08% in assay [1] (setting [7]); -12.6% and 4.84% in assay [1] (setting [8]). Regarding `CC(=O)Nc1ccc(OC(=O)c2ccccc2O)cc1`, the activity change, negative = inhibition in assay [1] (at 57.5 µM (top of the series)) was 5.77% (inactive). Moreover, the results for the max response in assay [1] (setting [7]) and in assay [1] (setting [8]) were 14.6% and 24.9%, respectively. As to `Oc1ccc(/C=C/c2cc(O)cc(O)c2)cc1`, in assay [1] (at 57.5 µM (top of the series)), the activity change, negative = inhibition was 25.3% (inactive). The max response in assay [1] (setting [7]) is -23.2%; in assay [1] (setting [8]), 2.31%. Further, the result in assay [3], in assay [4] and in assay [5] was inactive. Moreover, the Potency result in assay [6] was “inactive”.

As to `CC(C)c1nc(N(C)S(C)(=O)=O)nc(-c2ccc(F)cc2)c1/C=C/C(O)CC(O)CC(=O)O` (stereo unspecified), in assay [1] (at 57.5 µM (top of the series)), the activity change, negative = inhibition was 2.85% (inactive). The max response was determined as 4.28% in assay [1] (setting [7]) and 9.26% in assay [1] (setting [8]). Taken in the same sequence, the figures for `N#Cc1ccc2c(c1)N(CCCN1CCC(O)CC1)c1ccccc1S2` were 6.36% (inactive), 2.04% and 8.33%. For `OCC(O)CO`, the Potency result in assay [2] is “inactive”.

For the compound `CC/C=C\C/C=C\C/C=C\CCCCCCCC(=O)O`, the Potency entry in assay [2] was “inactive”.

For `CO/N=C(/C(=O)N[C@@H]1C(=O)N2C(C(=O)O)=C(COC(N)=O)CS[C@H]12)c1ccco1`, in assay [2], the Potency entry was “inactive”.

For `CO`, the Potency result in assay [2] is “inactive”.

Turning to `COC(=O)c1ccccc1O`, the Potency entry in assay [2] was “inactive”.

On to `OCl`, for which the Potency result in assay [2] is “inactive”. The same measure, in the same setting: the same measure for `O=c1n(CC2CO2)c(=O)n(CC2CO2)c(=O)n1CC1CO1` (stereo unspecified): 7.94 µM (active). On the same count and under the same terms, in the case of `CC1=CCC2CC1C2(C)C` (stereo unspecified) it was “inactive”. On the same count and under the same terms, in the case of `CC(C)(C)CC(C)(C)c1ccc(OCCO)cc1` it was “inactive”. For the compound `NC(N)=O`, the Potency result in assay [2] was “inactive”. Also, the activity change, negative = inhibition in assay [1] (at 57.5 µM (top of the series)) was 6.91% (inactive). For the same compound, the max response in assay [1] (setting [7]) worked out at 16.8%; in assay [1] (setting [8]) it was 28%. With `OC[C@H]1O[C@@H]2O[C@H]3[C@H](O)[C@@H](O)[C@@H](O[C@H]4[C@H](O)[C@@H](O)[C@@H](O[C@H]5[C@H](O)[C@@H](O)[C@@H](O[C@H]6[C@H](O)[C@@H](O)[C@@H](O[C@H]7[C@H](O)[C@@H](O)[C@@H](O[C@H]1[C@H](O)[C@H]2O)O[C@@H]7CO)O[C@@H]6CO)O[C@@H]5CO)O[C@@H]4CO)O[C@@H]3CO`, in assay [2], the Potency entry was “inactive”. As for `Cc1ncc[nH]1`, the Potency entry in assay [2] was “inactive”.

In the case of `[O-][N+](=Nc1ccccc1)c1ccccc1`, the Potency result in assay [2] is “inactive”. On to `Oc1cccc(O)c1O`, for which the Potency result in assay [2] was “inactive”. Same read-out and setting: the same measure for `CCCCO`: “inactive”.

As for `Nc1nccs1`, in assay [2], the Potency entry is “inactive”. In addition, the activity change, negative = inhibition in assay [1] (at 57.5 µM (top of the series)) is 6.96% (inactive). Also, the max response in assay [1] (setting [7]) is -1.03%; in assay [1] (setting [8]), 14.6%. Taken in the same sequence, the figures for `Nc1ncnc2c1ncn2[C@H]1CC[C@@H](CO)O1` were “inactive”, 1.8% (inactive), 3.29% and 6.18%. With `CC1=CC(=O)NS(=O)(=O)O1`, the Potency result in assay [2] is “inactive”. Turning to `CCCCC`, the Potency entry in assay [2] was “inactive”. The same measure, in the same setting: the same measure for `NCCN`: “inactive”; for `O=P(O)(O)O`: “inactive”. On to `C[C@H](CCC(=O)O)[C@H]1CC[C@H]2[C@@H]3[C@H](O)C[C@@H]4C[C@H](O)CC[C@]4(C)[C@H]3C[C@H](O)[C@]12C`, for which the Potency result in assay [2] is “inactive”. On the same count and under the same terms, the same measure for `OCc1ccccc1`: “inactive”; for `CC(C)O`: “inactive”. Still for that read-out and setting: the same measure for `CCOC(C)OCC`: “inactive”; for `O.O.O.O.O.O.O.O=S(=O)([O-])[O-].[Co+2]`: “inactive”; for `Cc1ccc(S(=O)(=O)O)cc1C`: “inactive”. On the same count and under the same terms, the same measure for `C[C@H](CCC(=O)O)[C@H]1CC[C@H]2[C@@H]3CC[C@@H]4C[C@H](O)CC[C@]4(C)[C@H]3C[C@H](O)[C@]12C`: “inactive”; for `C/C=C/C=C/C(=O)O`: “inactive”; for `c1ccc2ccccc2c1`: “inactive”. Consider `OB(O)O`, for which, in assay [2], the Potency entry was “inactive”.

Regarding `CC[C@H]1OC(=O)[C@H](C)[C@@H](O[C@H]2C[C@@](C)(OC)[C@@H](O)[C@H](C)O2)[C@H](C)[C@@H](O[C@@H]2O[C@H](C)C[C@H](N(C)C)[C@H]2O)[C@](C)(O)C[C@@H](C)CN(C)[C@H](C)[C@@H](O)[C@]1(C)O`, in assay [2], the Potency result is “inactive”. Still for that read-out and setting: the same measure for `ClC(Cl)Cl`: “inactive”. For `C[C@H]1O[C@@H](O[C@H]2[C@@H](O)C[C@H](O[C@H]3[C@@H](O)C[C@H](O[C@H]4CC[C@@]5(C)[C@H](CC[C@@H]6[C@@H]5C[C@@H](O)[C@]5(C)[C@@H](C7=CC(=O)OC7)CC[C@]65O)C4)O[C@@H]3C)O[C@@H]2C)C[C@H](O)[C@@H]1O`, in assay [2], the Potency was 0.158 µM (active).
